# From publication PMC4336329 (PLoS ONE, 2015)
# Hit rate of the full screen: of about 310,000 compounds, about 14,000 (4.5%) showed an effect of 50% or more. The effect is printed as a negative number. The entries come from a sample that favours strong results as a whole.
# Target: human ether-à-go-go-related gene (hERG) potassium channel (human, UniProt Q12809)
# Experiment: primary screen, population patch clamp on CHO cells stably expressing hERG; higher = less effect of the substance
# 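Note: peak tail current of the secondary pulse compared with the same well before compound.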
# Chain of human ether-à-go-go-related gene (hERG) potassium channel (Q12809 whole entry, looked up): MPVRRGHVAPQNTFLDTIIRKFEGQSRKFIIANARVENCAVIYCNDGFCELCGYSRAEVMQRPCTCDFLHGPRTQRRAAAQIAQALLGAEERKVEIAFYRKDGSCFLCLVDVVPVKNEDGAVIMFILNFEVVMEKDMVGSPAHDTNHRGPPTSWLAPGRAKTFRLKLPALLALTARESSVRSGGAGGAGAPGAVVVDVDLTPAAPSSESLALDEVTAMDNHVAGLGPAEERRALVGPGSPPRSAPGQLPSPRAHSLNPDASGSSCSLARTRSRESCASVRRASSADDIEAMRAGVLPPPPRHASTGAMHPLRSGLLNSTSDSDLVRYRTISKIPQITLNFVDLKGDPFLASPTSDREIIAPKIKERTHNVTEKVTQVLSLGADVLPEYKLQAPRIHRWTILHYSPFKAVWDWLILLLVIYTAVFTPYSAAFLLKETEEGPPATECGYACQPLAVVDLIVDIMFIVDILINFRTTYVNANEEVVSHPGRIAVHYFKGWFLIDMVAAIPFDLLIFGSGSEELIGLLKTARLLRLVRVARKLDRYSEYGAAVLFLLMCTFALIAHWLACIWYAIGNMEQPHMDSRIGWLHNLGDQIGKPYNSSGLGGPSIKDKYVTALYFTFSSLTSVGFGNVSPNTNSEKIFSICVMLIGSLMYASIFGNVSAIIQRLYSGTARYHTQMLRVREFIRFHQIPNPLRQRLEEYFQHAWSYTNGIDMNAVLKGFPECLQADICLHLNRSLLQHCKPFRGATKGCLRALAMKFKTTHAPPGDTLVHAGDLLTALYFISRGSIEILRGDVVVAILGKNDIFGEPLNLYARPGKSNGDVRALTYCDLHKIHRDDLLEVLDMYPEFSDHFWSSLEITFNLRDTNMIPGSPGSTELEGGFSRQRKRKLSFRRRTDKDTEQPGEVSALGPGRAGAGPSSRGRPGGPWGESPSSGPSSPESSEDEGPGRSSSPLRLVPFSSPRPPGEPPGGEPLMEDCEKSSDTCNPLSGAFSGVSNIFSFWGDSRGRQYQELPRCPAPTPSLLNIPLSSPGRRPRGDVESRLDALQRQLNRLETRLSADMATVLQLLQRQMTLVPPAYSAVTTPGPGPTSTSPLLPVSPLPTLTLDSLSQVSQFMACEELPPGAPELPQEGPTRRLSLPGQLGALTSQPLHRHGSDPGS
row,SMILES,"hERG current change (%, negative = inhibition) at 10uM [%]"
1,COc1ccc(OC)c(C2=NOC(C(=O)NCc3cccs3)C2)c1 (stereo not shown),-13.5
2,CCCCc1ccc(S(=O)(=O)NC2CCS(=O)(=O)C2)cc1 (stereo not shown),-2.26
3,COC(=O)C(=O)/C=C(\O)c1c(C)cc(C)cc1C,14.9
4,Cc1ccc(CCNS(=O)(=O)c2cc3c(cc2C)n(C)c(=O)c(=O)n3C)cc1,-30.8
5,C=CCC(=O)OCCCCCCOc1ccc(C(=O)O)cc1,-3.87
6,COCCNC(=O)Cn1cc(/C=C2\C(=O)NC(=O)N(c3ccccc3F)C2=O)c2ccccc21,17
7,COc1cccc2[nH]c3c(N4CCc5ccccc5C4)ncnc3c12,4.69
8,Cc1ccccc1NC(=O)CCC(=O)N/N=C/c1c[nH]c2ccccc12,2.16
9,CCOc1ccc(OCCC(=O)OCC(=O)NC2CCCCC2)cc1,11.4
10,Cc1ccc(CN2CCN(CC(=O)NCCCN3CCN(c4ccc(F)cc4)CC3)C2=O)cc1,-66
11,COc1ccc(-c2cc(C(=O)NCC3CCCO3)c3ccccc3n2)c(OC)c1 (stereo not shown),-0.667
12,COC(=O)C1(C)CC1(c1ccccc1)c1ccccc1 (stereo not shown),-3.98
13,Cl.O=C(OCCN1CCOCC1)c1ccc(Cl)cc1Cl,-0.913
14,O=C(Nc1cc(Cl)ccc1-n1cncn1)c1cccc(S(=O)(=O)N2CCOCC2)c1,-61.9
15,CS(=O)(=O)Nc1ccc(S(=O)(=O)N2CCCCCC2)cc1,-65.4
16,NC(=O)c1ccc(NC(=O)CSc2nnc(C3CCCCC3)n2N)cc1,18
17,Cc1ccc(C(=O)Oc2ccc(C(=S)N3CCOCC3)cc2)cc1,-7.84
18,COc1ccc(-c2nc3ccccc3o2)cc1NC(=O)c1ccc(Br)o1,4.92
19,O=C(NCCc1c[nH]c2ccccc12)OCCSS(=O)(=O)[O-].[Na+],9.49
20,OCCC1CN(Cc2cnc(-c3ccccc3)s2)CCN1Cc1ccccc1 (stereo not shown),-57.5
21,CCC(=NCCO)c1c(O)n(-c2ccc(Cl)cc2)c(=O)[nH]c1=O,15.5
22,Nc1nc(Nc2ccccc2)nc(N2CCCC2)c1[N+](=O)[O-],-34.5

row,SMILES,"hERG current change (%, negative = inhibition) at 10uM [%]"
1,CC1=C(C(=O)Nc2ccccn2)C(c2ccc(F)cc2)n2ncnc2N1 (stereo not shown),-13.1
2,O=C(Nc1ccc(Nc2ccccc2)cc1)c1c(F)c(F)c(F)c(F)c1F,22.9
3,C(=C\c1ccccc1)/CSc1nnc(-c2ccccn2)n1Cc1ccco1,-50.9
4,CC(=O)N1CCN(C(=O)c2cc(=O)c3ccccc3o2)CC1,26.2
5,CC1(C)Cc2c(C#N)c(NCCN3CCOCC3)nc(-c3ccco3)c2CO1,-6.23
6,CCOc1ccc2oc(C(=O)N3CCN(c4ccccn4)CC3)c(C)c2c1,-34.3
7,CC1CCN(C(=O)COC(=O)c2ccc(=O)n(Cc3ccccc3)n2)CC1,-0.635
8,COc1ccccc1S(=O)(=O)Cc1ccc(C(=O)NCCCN2CCN(c3ccc(F)cc3)CC2)o1,-79.2
9,Cc1c(C)n2c(SCC(=O)N3CC(C)OC(C)C3)nnc2[nH]c1=O (stereo not shown),9.45
10,CC1CCN(Cc2nnc(-c3cccc(Br)c3)o2)CC1,-0.585
11,O=C(N/N=C/c1ccco1)c1ccccc1OCc1ccccc1Cl,-82.8
12,CCN(CC(=O)NCc1ccc(Cl)cc1)C(=O)COc1ccc(C)cc1C,-78.4
13,COC(=O)C1=C(C(=O)OC)N2C=CC=CC2(C)C(C(=O)OC)=C1C(=O)OC (stereo not shown),-5.49
14,CCn1cc(C(=O)N2CCN(Cc3ccc4c(c3)OCO4)CC2)c(=O)c2ccc(C)nc21,-1.84
15,O=C(/C=C/c1ccco1)NC1CCCC1,17.4
16,Cc1ccc(NC(=O)C2CCN(C(=O)[C@@H]3Cc4ccccc4CN3)CC2)c(C)c1,-41.4
17,COc1ccc(N2CCN(C(=O)c3cc(=O)c4cc(Cl)ccc4o3)CC2)cc1,-76.3
18,CC(Sc1cnc2ccccc2n1)C(=O)O (stereo not shown),15.9
19,CCOC(=O)c1c(-c2ccc(C)cc2)csc1NC(=O)CCN1CCOCC1,-42.1
20,Brc1cc2c(cc1Br)OCCOCCOCCO2,-11.5
21,Cc1cc(C)c(S(=O)(=O)NCC2CCC(C(=O)NCc3ccc4c(c3)OCO4)CC2)c(C)c1 (stereo not shown),-1.15
22,C[C@H]1CN=C(Nc2ccccc2)N1CCCC1CCCCC1,-62.2

row,SMILES,"hERG current change (%, negative = inhibition) at 10uM [%]"
1,COC(=O)c1cn(S(=O)(=O)c2ccccc2)c2ccccc12,13
2,CCOc1ccc(C(=O)Nc2nnc(S(=O)(=O)N(C)Cc3ccco3)s2)cc1,9.14
3,CC[C@@]12C(=O)N(c3ccccc3)C(=O)N1[C@H](c1ccc(Br)cc1)[C@@H]1C(=O)N(C(C)(C)C)C(=O)[C@@H]12,4.22
4,CCOc1ccc(NC(=O)COc2ccc(C(=O)N3CCC(C(N)=O)CC3)cc2OC)cc1,9.91
5,Cn1c(=O)c(=O)n(C)c2cc(N3CCOCC3)c(NS(=O)(=O)c3ccc(Br)cc3)cc21,-27
6,COc1ccc(Br)cc1/C=N/NC(=O)CN1CCCCC1,-4.99
7,COc1ccc(C(=O)/C=C/Nc2ccc([N+](=O)[O-])cc2C)c(OC)c1,3.07
8,CC(C)[C@@H]1CC[C@@H](C)C[C@H]1OC(=O)C[n+]1cc(-c2ccc(Cl)cc2)n2c1CCCCC2.[Cl-],-60.1
9,Cc1ccc(C2=NN(CCC(=O)NCCCN3CCOCC3)C(=O)CC2)cc1,-52.3
10,Cc1ccc(Oc2ccccc2/C=C/C(=O)O)cc1,14.6
11,Cc1cc(C(=O)Nc2ccc3c(c2)OCCO3)c2ccccc2n1,18.4
12,CCOC(=O)C1CCCN(C(=O)CCC(=O)Nc2ccc3nc(N4CCOCC4)cc(C)c3c2)C1 (stereo not shown),-23.7
13,COc1cc2c(cc1OC)CN(C(=O)/C=C/c1cccc([N+](=O)[O-])c1)CC2,-31.2
14,C/C(=N\NC(=O)C1(C)CC1(Br)Br)c1ccc(NC(=O)C2CCC2)cc1 (stereo not shown),7.51
15,c1ccc(-c2cnc(-c3ccccc3)nc2)cc1,13.4
16,O=C(Nc1nccs1)c1ccc2c(c1)C(=O)N(Cc1cccnc1)C2=O,-4.17
17,CC(=O)Nc1ccc(NC(=O)CSc2nnc(-c3cccs3)n2N)cc1,1.15
18,CCn1c(C2CC(=O)N(c3ccc(C)c(C)c3)C2)nc2ccccc21 (stereo not shown),-11.5
19,COc1cc(C2C(=O)N(C3CCCC3)CC(=O)N2Cc2ccco2)ccc1OC(C)C (stereo not shown),-27.6
20,O=C(CNc1ccc2ccccc2c1)N/N=C/c1ccc(OC(=O)/C=C/c2ccco2)cc1,22.7
21,CCC(C(=O)NCCC1=CCCCC1)n1nc(C)c2c(C)n(-c3ccccc3)nc2c1=O (stereo not shown),-48.6
22,COc1cc(/C=N/NC(=O)c2cc3ccccc3cc2O)ccc1OCCN1CCCCC1,-65.9

row,SMILES,"hERG current change (%, negative = inhibition) at 10uM [%]"
1,CCOC(=O)Cn1c(=O)c2c(nc(N3CCCCC3)n2Cc2ccccc2)n(C)c1=O,-40.4
2,COc1cc(C2=NOC(C(=O)Nc3ccc(C)cc3)C2)cc(OC)c1OC (stereo not shown),-4.96
3,CCCCn1c(CCNC(=O)CC)nc2ccccc21,-11.2
4,OCCC1CN(Cc2ccccn2)CCN1C1CCCC1 (stereo not shown),9.91
5,Cc1ccc(NC(=O)CSc2ccc3nnc(-c4ccccn4)n3n2)cc1,-44.2
6,CCCCCn1c2c(c(=N)c3ccccc31)CCC2.I,-71.2
7,CN1C(C(=O)NCc2ccco2)=CC(c2ccc(F)cc2)=NS1(=O)=O,-34.2
8,Cc1cccc(C(=O)OCC(=O)c2ccc(CC(=O)N3CCOCC3)s2)c1C,-52.4
9,CNC(=O)c1[nH]cnc1C(=O)Nc1ccc(OC)cc1,20.8
10,COn1c(-c2ccc(Cl)cc2)nc2ccc(Cl)cc21,-4.56
11,COC(=O)C1=C(c2c(C)noc2C)C[C@@H]2CC[C@H]1N2C(=O)NCCO,20
12,CC(=O)C(C)n1c(CN(C)Cc2ccccc2)nc2c1c(=O)n(C)c(=O)n2C (stereo not shown),-5.4
13,COCc1cc(CN2CCN(CCCc3ccccc3)C(CCO)C2)ccc1OC (stereo not shown),-66.1
14,Cc1ccc(NC(=O)CN(C)C(=O)c2ccc(Cl)c([N+](=O)[O-])c2)cc1,-52.1
15,O=C(CN1CCN(C(=O)COc2cccc(F)c2)CC1)Nc1ccc(Cl)c(C(F)(F)F)c1,-60.6
16,CC12CCC(=O)N1C(C(=O)Nc1ccc(S(=O)(=O)N3CCCCC3)cc1)CS2 (stereo not shown),-5.09
17,CC1CN(c2ccnc3cc(Cl)ccc23)CC(C)O1 (stereo not shown),-39.7
18,Cc1ccc(N=C2S/C(=C/c3cccc(OCC(=O)O)c3)C(=O)N2C)cc1C,20.5
19,O=S(=O)(c1ccc(Cl)cc1)N1CCC(N2CCCCCC2)CC1,-49.9
20,CS(=O)(=O)Nc1ccc(C2=NN(S(C)(=O)=O)C(c3cccs3)C2)cc1 (stereo not shown),-49
21,CCc1ccc(OCC(=O)N/N=C(\C)c2ccc(-n3ccnc3)cc2)cc1,-71.8
22,CC1CCN(C(=O)CCc2nnc(-c3ccccc3)o2)CC1,-5.83
